An excerpt weighted towards active compounds, which were near 13% of everything screened.
HCMV inh – human cytomegalovirus inhibition | HFF cells, HCMV-luciferase reporter, 72 h; hits give low values | activity change, negative = inhibition, % at 57.5 µM | actives 4.5% (n = 410,000) | AID 1259415; in the data active means activity change below about -60%; inconclusive means no clear call, values can overlap the other calls; inactive means above about -39%
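Inhibition of viral replication was scored as loss of reporter luminescence in HFFs infected with HCMV-luciferase (MOI 1 PFU/cell) for 72 h; compounds tested at 2 doses, normalized to buffer and Salinomycin controls.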
Pf growth 96h – inhibits malaria parasite growth, 96 h. P. falciparum luciferase reporter growth, 96 h. Potency, µM (series often up to 28.7 µM), for the others: at the top dose activity change, negative = inhibition, hits mostly inhibitors. actives 6.9% (n = 320,000); further: potency means the concentration at half of the fitted maximal effect
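Readout is luminescence from an integrated firefly luciferase in P. falciparum. Red cells, 2% hematocrit and 0.05% parasitemia final, were cultured with compound through two parasite generations (96 hours) at 37 C, 5% CO2.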
Pf growth 48h – inhibits P. falciparum growth in the first generation, 48 h | actives 5.9% (n = 310,000) | P. falciparum luciferase growth in erythrocytes, 48 h | AID 504832 | Potency, µM (highest dose often 28.7 µM), for the others: at the top dose activity change, negative = inhibition, usual class: inhibitors; further: potency means the concentration at half of the fitted maximal effect
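Luciferase-expressing P. falciparum in infected erythrocytes (2% hematocrit, 0.1% parasitemia final) in RPMI 1640/0.5% Albumax were exposed to compound for 48 hours at 37 C, 5% CO2; growth read as luminescence.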
HCV inhibitor – blocks hepatitis C virus; actives 3.4% (n = 340,000); Huh7.5.1 HCVcc-Cre infection, luciferase reporter, 44 h; AID 651820; Potency, µM (doses to about 41.8 µM), for the others: at the top dose activity change, negative = inhibition, hits mostly inhibitors; further: potency means the concentration at half of the fitted maximal effect
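Infectious HCVcc-Cre (~0.5 moi) was added to cells just after compound, with cells seeded 4 h earlier at 1,000 per well. Luciferase activity after 44 h culture reported infection; substrate was incubated 15 min at room temperature before reading.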
Active calls of the source: *; ? = inconclusive; · = no result given; [ ] = another dose, or the depositor's remark. Unless noted, the call rests on the fitted dose curve; in most records, active means well fitted inhibition curve with a large enough effect; inconclusive means small, poorly fitted or top-dose-only effect, or another doubt; inactive means no such curve, though single readings can be large or run the other way. On the % scale 0 is the no-effect control and ±100 the full control effect.

SMILES	HCMV inh	Pf growth 96h	Pf growth 48h	HCV inhibitor
CCNC(=S)NNC(=O)c1cc(-c2cc(C)ccc2C)nc2ccccc12	60.8	5.22µM*	?	4.6%
O=C(N/N=C/c1cc(Cl)ccc1O)c1ccc(Br)cc1	-101.9*	11.8%	?	3.16µM*
COc1ccc(/C=C2/CCc3ccccc3C2=O)cc1OC	?	?	95.0%	?
COc1cc(C(=O)NC2CC(C)(C)CC(C)(C)C2)ccc1OC1CCN(C(C)=O)CC1	?	9.28µM*	?	-4.5%
O=C(Nc1ccncc1)c1cc(-c2ccccn2)nc2ccccc12	14.1	?	-12.1%	-6.7%
CCOC(=O)c1c(NC(=O)c2cc(-c3cccc(Cl)c3)on2)sc(C(C)=O)c1C	5.9	·	·	·
CC(C)(C)n1nnnc1C(c1cc2cc3c(cc2[nH]c1=O)OCO3)N1CCN(c2ccccc2)CC1 (centres undefined)	2.8	-20.7%	1.65µM*	-13.5%
CCc1ccc(S(=O)(=O)c2c(C(=O)c3ccccc3)cnc3ccc(CC)cc23)cc1	-77.2*	·	·	·
Cc1cc(C(=O)N2CCN(C(c3ccccc3)c3ccccc3)CC2)no1	-17.8	?	9.28µM*	?
CCOCc1ccccc1Nc1ncnc2onc(-c3ccc(Cl)cc3)c12	14.5	·	·	·
CN1CCc2c(sc(NC(=O)C3COc4ccccc4O3)c2C(N)=O)C1 (centres undefined)	-62.6*	71.8%	108.6%	·
COc1ccc(C(CC(=O)c2ccc(C)cc2)C(C#N)C#N)cc1OC (centres undefined)	?	22.2%	13.1µM*	?
Cc1cccc(C(=O)N2CCn3c(nnc3C(=O)NC(C)C)C2)c1C	-13.1	·	·	·
COc1cc(CC(NC(C)=O)C(=O)NC2CCN(C(=O)C3CC3)CC2)cc(OC)c1 (centres undefined)	-17.9	62.3%	6.3%	-1.5%
Cc1ccc(N2C(=O)NC(=O)/C(=C\c3ccsc3)C2=O)cc1C	·	7.38µM*	5.2%	6.3%
COc1ccc(CNC(=O)c2onc(C)c2Cl)cc1	6.0	13.1µM*	-2.6%	-3.6%
COc1ccccc1N1CCN(C(=O)c2c(C)cc(=O)oc2C)CC1	-22.6	·	7.1%	8.6%
COc1ccc(NC(=O)c2cc(-c3sc(NC(=O)c4ccccc4)nc3C)n(CCO)n2)cc1	47.3	·	·	·
Cc1ccc(CSC2=Nc3ccccc3C3=NC(CC(=O)NC4CCCCC4)C(=O)N23)cc1 (centres undefined)	-13.3	·	·	·
O=C1C=C(c2cccc(Cl)c2O)C[C@@H](c2ccc(Cl)cc2)C1	3.7	1.47µM*	2.94µM*	?
O=C(CNC(=O)c1ccc(F)cc1)OCc1cc(=O)n2ccsc2n1	1.4	·	·	·
COc1cccc(CN2C(=O)COCc3cc(-c4cccc(CO)c4)ccc32)c1	-16.6	·	·	·
NC(=O)C1CCN(CCC(=O)Nc2ccc3c(c2)CCC3)CC1	-4.1	25.9%	20.7%	-1.0%
CCc1cccc2c(-c3ccccc3)nc(SCC(=O)Nc3ccc(OC)cc3)nc12	3.3	·	·	·
c1ccc2c(c1)NC(c1ccncc1)n1c-2nc2ccccc21 (centres undefined)	95.9	-21.8%	2.62µM*	?
SMILES	HCMV inh	Pf growth 96h	Pf growth 48h	HCV inhibitor
COc1ccc(Br)cc1/C=N/NC(=O)c1nc(-c2ccccc2)n2c1CCCCC2	-36.0	7.38µM*	·	12.1%
c1ccc(Cn2nnc3c(N4CCN(Cc5ccc6c(c5)OCO6)CC4)ncnc32)cc1	-22.5	36.9%	-13.9%	7.08µM*
Cc1ccc(NC(=O)Cn2c(=O)n(-c3ccccc3)c(=O)c3ccc(C(=O)NCc4ccc5c(c4)OCO5)cc32)c(C)c1	-19.7	·	·	·
CC(C)CNC(=O)C1=CC(c2ccc3c(c2)OCO3)=NS(=O)(=O)N1C	-3.4	·	·	·
CC(C)(C)c1ccc(CN2C3=NCCCN3c3ccccc32)cc1	-85.0*	0.8%	3.7µM*	31.6µM*
O=C(NCc1cc(Br)cc(Br)c1OC(=O)c1ccccc1[N+](=O)[O-])c1ccccc1	-1.0	5.22µM*	4.5%	?
O=C(NCCS(=O)(=O)N1CCN(c2ccc(F)cc2)CC1)C12CC3CC(CC(C3)C1)C2	?	-8.9%	11.7µM*	?
Cn1ncc(SCc2ccccc2)c(Cl)c1=O	-80.0*	5.0%	25.3%	-69.1%
CCCCCCSc1cccc(-c2nc3cc(C)ccn3c2NC2CCCCC2)c1	20.9	?	9.28µM*	-2.6%
O=C(CN1CCCC1)Nc1ccc(S(=O)(=O)N2CCCCC2)cc1	-22.5	?	6.8%	?
Cc1c(C(=O)NCCC2=CCCCC2)oc2ccc(S(=O)(=O)N3CCC4(CC3)OCCO4)cc12	-26.7	-27.7%	?	12.6µM*
NC(N)=N/N=C/c1cccc(Cl)c1Cl	?	2.08µM*	1.65µM*	-29.5%
CCN(CC)c1ccc(C=C2C(=O)N(C)C(=S)N(C)C2=O)o1	1.2	19.4%	34.5%	3.5%
CCOC(=O)c1c(C)oc2nc(C)nc(N3CCN(c4cccc(C)c4C)CC3)c12	6.1	·	·	·
